Measurements taken from the supplement of paper PMC4100887.
± gives the standard deviation of the averaged measurements.

What was measured:
[1] = test system: IMR-90; assay: relative cell viability (ATPlite) vs untreated control (fraction); higher = less toxic; settings: 1 µM; 72 h
[2] = test system: K562; assay: as above; settings: 1 µM; 72 h
[3] = test system: K562; assay: relative cell viability (ATPlite) vs untreated control, with imatinib (fraction); higher = less toxic; settings: 1 µM; 72 h; imatinib 0.125 µM

Structure (SMILES) | relative cell viability [1] | relative cell viability [2] | relative cell viability [3]
Nc1ncnc2c1c(I)cn2[C@@H]1O[C@H](CO)[C@@H](O)[C@H]1O [5-Iodotubercidin] | 0.745 ± 0.14 | 0.715 ± 0.12 | 0.702 ± 0.065
NC(=O)Nc1sc(-c2ccccc2)cc1C(N)=O [IKK-2 Inhibitor VI] | 0.942 ± 0.1 | 0.861 ± 0.097 | 0.695 ± 0.056
CC(C)(C)c1ccc(S(=O)(=O)Nc2ccc(-n3ccnc3)cc2)cc1 [Stem-Cell Factor/c-Kit Inhibitor, ISCK03] | 0.897 ± 0.068 | 0.818 ± 0.096 | 0.742 ± 0.038
CC[C@@H](CO)Nc1nc(NCc2ccc(-c3ccccn3)cc2)c2ncn(C(C)C)c2n1 [CR8, (S)-Isomer] | 0.107 ± 0.035 | 0.0828 ± 0.015 | 0.0705 ± 0.018
O=C1NC(=O)C(c2c[nH]c3ccccc23)=C1c1c[nH]c2ccccc12 [Bisindolylmaleimide IV] | 0.826 ± 0.14 | 0.936 ± 0.053 | 0.851 ± 0.024
